# Laboratory results taken from ChEMBL document CHEMBL3988442, “University of Dundee, Small-Polar-MMV Screening Library” (2021).
# The campaign covered roughly 53,000 compounds. About 900 (1.7%) showed an effect of 50% or more. For the sample, strong results were picked, then their nearest neighbours and some compounds at random.
# System: Mycobacterium tuberculosis
# Assay: Cornell - Phenotypic assay to identify agents that inhibit growth of Mycobacterium tuberculosis
# Assay type: functional
# Set-up: scale not given: direction of the effect not stated beside the values
# Conditions: 10 mM as filed; unlikely as a test dose
row,SMILES,Percent Effect
1,c1ccc(Cc2nc(CNCCn3cccn3)cs2)cc1,73.18%
2,CC(C)CCN1CCN(CC(=O)Nc2ccc3nsnc3c2)CC1,-1.569%
3,Cc1cc(=O)[nH]c(-n2nc(C3CC3)cc2N)n1,39.12%
4,Cc1cn([C@@H]2CC3(CCNCC3)OC[C@@]2(C)O)c(=O)[nH]c1=O,56.73%
5,Nc1no[n+]([O-])c1C(=O)NCc1ccccn1,-59.59%
6,CC(C)c1nnc2sc(CC3CN(Cc4ccccc4)CCO3)nn12 (configuration not stated),-19.21%
7,O=C(c1c(F)cccc1F)N1CCC[C@@H]1Cn1c(=O)oc2ccccc21,34.56%
8,Cc1cc(C)cc(OCCCn2nc3ccccn3c2=O)c1,34.72%
9,CC(C)c1nn(C)c(N(C)C)c1CNCC(O)COc1ccccc1 (configuration not stated),51.29%
10,CCS(=O)(=O)N1CCc2ccc(NC(=O)Nc3cccc(C)c3)cc21,35.62%
11,COc1cccc(CN2CCCCCC2c2cccc(F)c2)c1O (configuration not stated),45.8%
12,O=C(NS(=O)(=O)c1cc(Cl)sc1Cl)c1cccc2c1OCCO2,1.673%
13,Cn1cc(CN2CCCCC2c2ccc(-c3cccc(Cl)c3)nc2)cn1 (configuration not stated),30.06%
14,COc1ccc(N(c2ccc(C)cc2)c2ccc(C(=O)O)s2)cc1,2.836%
15,CN(Cc1nnc(C2CC2)n1C)C1CCN(Cc2ccccc2)C1 (configuration not stated),104.3%
16,O=S(=O)(NCCCn1cncn1)c1ccc2c(c1)OCCO2,-20.65%
17,CC(OCC1CC1)C(=O)Nc1ccn(Cc2ccccc2)n1 (configuration not stated),-1.057%
18,COc1ccc2c(c1)C(=O)N(C)C1(CCN(CC3CC3)CC1)N2,-6.53%
19,CN1CC2(CCCN(CCOCc3ccccc3)C2)OC1=O (configuration not stated),17.75%
20,O=C(O)COc1ccccc1CN1CCCC1c1ccncn1 (configuration not stated),-19.71%
21,Clc1cnc(NCc2ccccc2N2CCOCC2)nc1,11.26%
22,Cc1nc(C)c(C(C)NCc2c(C)nn(CC(C)C)c2N(C)C)s1 (configuration not stated),102.6%
23,CN1CC(=O)N(c2ccsc2)CC12CCN(S(=O)(=O)c1ccccc1)C2.O=C(O)C(F)(F)F (configuration not stated),4.283%

row,SMILES,Percent Effect
1,CC(C)=CCN1CCC2(CC1)CC(=O)N(Cc1cc(F)cc(F)c1)C2,20.01%
2,O=C(N1CCCO1)[C@@]12CCO[C@@H]1CCN(Cc1ccccn1)C2.O=C(O)C(F)(F)F.O=C(O)C(F)(F)F,16.34%
3,CC(C)c1cc(C(=O)N2CCN(c3ccc(F)c(Cl)c3)CC2)n(C)n1,54.92%
4,CCCN(C(=O)c1cccnc1)c1nc2c(s1)CCc1c-2cnn1C,30.71%
5,Cc1cc(C(=O)CN2CCN(c3nccs3)CC2)c(C)n1C1CC1,7.889%
6,CC(C)Nc1ncccc1C(=O)NCc1ncc[nH]1,21.23%
7,Nc1nc2nc(C3CCN(C(=O)c4cscn4)C3)ccc2s1 (configuration not stated),-97.96%
8,CCOc1ccccc1CNC(=O)c1cnn(CC)c1C(F)(F)F,4.777%
9,Cc1ccc([C@]2(O)CC[C@H]3CN(Cc4cc(C)c(O)c(C)c4)C[C@H]32)nc1.O=C(O)CC(O)(CC(=O)O)C(=O)O,50.31%
10,Cc1cc(CN2CCN(S(=O)(=O)c3c(C)c(Cl)cc(C)c3Cl)CC2)on1,15.46%
11,COC1(CNC(=O)CCCc2ccccc2)CCSC1 (configuration not stated),-5.448%
12,CC(Nc1ncnc2c1CCNC2)c1ccc(C(C)(C)C)cc1 (configuration not stated),24.62%
13,O=C(Nc1nc2c(s1)CN(S(=O)(=O)C1CC1)CC2)c1cccc(Cl)c1,52.55%
14,CN(C)CCN1C(=O)CCC12CCN(C(=O)c1cccnc1)CC2.O=C(O)C(F)(F)F.O=C(O)C(F)(F)F,1.557%
15,Cc1ccc(-c2nc(CCNC(=O)NCC(C)(C)C(N)=O)co2)cc1,-1.516%
16,O=C(c1ccncc1)N1CCc2[nH]nc(Nc3ccccc3)c2C1,-24.78%
17,Cc1cc(S(=O)(=O)N2CCCc3cc(Br)ccc32)sc1C(=O)O,32.41%
18,Cc1cccc(-c2nccnc2C2CCN(C)CC2)c1C,-15.39%
19,CC1Cc2ccccc2N1Cc1occc1C(=O)NCC(=O)N(C)C (configuration not stated),0.4209%
20,COc1ccccc1N1CCN(CC(=O)NC(C)c2ccco2)CC1 (configuration not stated),25.38%
21,Cc1ccn(-c2ccccc2NCc2cccnc2)n1,-17.76%
22,CCc1nc(CN(C)Cc2nnc(-c3cccs3)o2)cs1,57.32%
23,Cn1ccc(C(=O)Nc2nccn2Cc2ccccc2Cl)cc1=O,51.57%

row,SMILES,Percent Effect
1,CCn1c(C2CCN(C(=O)c3cc(C4CC4)on3)CC2)nn(C)c1=O,4.422%
2,O=C(CN(Cc1cccs1)c1ccc(F)cc1)NC1CCOCC1,47.86%
3,CCNC(=O)C1CCN(c2nccc(C3CCCC3)n2)C1 (configuration not stated),13%
4,Oc1nc(N2CCOCC2)nc2c1CCN(Cc1cccc(F)c1)CC2,-50.2%
5,CCS(=O)(=O)N1CCc2ccc(NC(=O)Nc3ccccc3)cc21,24.03%
6,Cc1nn2c(N3CCC(O)CC3)cc(-c3ccccc3)nc2c1C,72.96%
7,CC(C)CN1C[C@H]2C[C@H](C(=O)Nc3cccnc3)[C@@H](C1)O2,6.477%
8,Cc1cc2ccccc2n1CCC(=O)N1CCCC2(CC1)CNC(=O)O2 (configuration not stated),-6.951%
9,Cn1cccc1C(O)CNC(=O)COc1ccc(Cl)cc1Cl (configuration not stated),63.83%
10,CC(=O)N1CCc2c(nc(N(C)C)nc2N(C)CCC2CCCCO2)C1 (configuration not stated),-8.037%
11,Cc1nc(C)n(CC2CCCCN2Cc2cn3ccccc3n2)n1 (configuration not stated),-36.82%
12,CCn1cc(NC(=O)CN2C(=O)CC(C)(C)c3ccccc32)cn1,23.89%
13,CCc1c(C(=O)Nc2ccc(F)c(C(=O)NC)c2)cnn1CC(C)C,23.68%
14,CN(C)CCn1c2c(ccc1=O)CC(NC(=O)c1ccsc1)CC2.O=C(O)C(F)(F)F (configuration not stated),-27.73%
15,c1cc(CN2CCCC(c3ccnc4nccn34)C2)ccn1 (configuration not stated),21.25%
16,Cc1noc(C)c1CCC(=O)Nc1ccn(C)n1,-3.564%
17,Cc1ccc(CN2CC[C@H]3C[C@H](c4nc(C5CC5)cs4)O[C@@H]3C2)o1,67.24%
18,Cn1cccc1C(O)CNC(=O)c1cccc(Cl)c1 (configuration not stated),49.37%
19,CNC(=O)c1cn2cc(-c3ccccc3Cl)n(CC3CC3)c(=O)c2n1,16.32%
20,Cl.Cl.Clc1cccc(C[C@@H]2NCCC[C@@H]2Nc2cccc(Cl)c2)c1,108.9%
21,Cc1noc(NCc2ccc(F)cc2)n1,-8.844%
